ATXN2 expr inh – reduces ATXN2 reporter expression in HEK-293 cells; HEK-293 ATXN2-luciferase reporter, luminescence, 24 h; Potency, µM (doses to about 57 µM), usual class: inhibitors; 0.72% of 360,000 active; AID 1745845; note: nearly all actives have a fitted effect of over 55% in size
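qHTS (up to 57 uM final) was run with 24 h compound exposure of reporter cells at 37 °C. Each well was multiplexed: SteadyGlo luminescence measured ATXN2-luciferase expression after a fluorogenic Gly-Phe-AFC viability readout (25 uM final).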
MCF10A rereplic – inducers of DNA re-replication in MCF 10A breast cells; MCF 10A DNA re-replication, Hoechst nuclear intensity, 48 h; Potency, µM (doses to about 46.1 µM), usual class: activators; 2.9% of 350,000 active; AID 624296; note: nearly all actives have a fitted effect of over 50% in size
PINK1 modulator – changes PINK1 expression; PINK1 immunofluorescence, high-content cytometry, 24 h; Potency, µM (titrated, usually from 76.6 µM), most hits filed as activators; 0.2% of 410,000 active; active = well fitted activation curve with a large enough effect; inconclusive = small, poorly fitted or top-dose-only effect; cell line not stated here; note: nearly all actives have a fitted effect of over 65% in size
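PINK1 protein, normally rapidly degraded, was detected by immunofluorescence after 24 hour compound treatment of a stable cell line. Titration data (5 concentrations) came from laser-scanning cytometry, with CCCP-treated wells as controls.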
IL-1B inflam inh – inflammasome signaling inhibition, IL-1 beta readout; THP-1 LPS/ATP IL-1B secretion, AlphaLISA, 16 h; hits give low values; activity change, % at 57.5 µM; 4.7% of 360,000 active; AID 743279; in the data active = activity change below about -50%; inconclusive = mostly about -30% to -49%
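THP-1 cells pretreated 1 hr with compounds (up to 57.5 uM final), then stimulated with LPS (250 ng/mL final) plus ATP (1.25 mM final); secreted IL-1B measured by AlphaLISA after 16 hr, decreased signal indicating inhibition.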
SW480 rereplic – inducers of DNA re-replication in SW480 colon cancer cells; SW480 DNA re-replication, Hoechst DNA content imaging, 48 h; 1.8% of 340,000 active; Potency, µM (highest dose often 46.1 µM), most hits filed as activators; note: nearly all actives have a fitted effect of over 55% in size
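250 cells/well; 23 nL cpd via pin tool; 48 hr, 37 C, 5% CO2; Hoechst 40 min; imager read of total nuclear intensity, ex 405/em 500-530 nm.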
ATXN viability – reduces viability in counter-screen for ATXN expression inhibitors; Potency, µM (doses to about 56.7 µM), most hits filed as cytotoxic; AID 651635; S2 cells (HEK-293 line with an ATXN2-luciferase reporter) viability, CellTiter-Fluor protease fluorescence, 24 h; 0.49% of 400,000 active; note: nearly all actives have a fitted effect of over 40% in size
Numbers stand for hits; i = inactive; ? = inconclusive; nt = no result shown; [ ] = another dose, or the depositor's remark. A selection: hits, their analogues and other compounds. The true share with any hit is near 7.1%. Unless noted, calls come from the whole dose curve; as a rule, active = well fitted curve in the direction sought with a large enough effect; inconclusive = small, poorly fitted or top-dose-only effect, or another doubt; inactive = no such curve, though single readings can be large; an effect the other way counts as inactive or inconclusive.

SMILES | ATXN2 expr inh | MCF10A rereplic | PINK1 modulator | IL-1B inflam inh | SW480 rereplic | ATXN viability
O=C(Nc1ccc(Br)cc1)C1CCCN1S(=O)(=O)c1ccc(F)cc1 (stereo unspecified) | nt | nt | i | nt | nt | nt
O=C1C(Cl)=C(Nc2cccc(O)c2)C(=O)N1Cc1ccccc1 | i[11.3 µM] | ? | i | -98.2 | i | i
Cc1cccc(N2CCN(C(=O)N3CCOCC3)CC2)c1C | i | ? | i | i | 16µM | i
COc1ccc(-c2cc(C(F)(F)F)n3nc(C(=O)Nc4ccc(Cl)cc4C(F)(F)F)cc3n2)cc1OC | i | nt | i | nt | nt | i
C/C(=C\c1ccco1)CN1CCOc2ccc(CN3CCC(Oc4cccnc4)CC3)cc2C1 | nt | nt | i | nt | nt | ?
C[C@]12c3[nH]c4ccccc4c3CCN1C(=O)C(CC(=O)NCC13CC4CC(CC(C4)C1)C3)C[C@@H]2C(=O)N1CCCCC1 (stereo partly specified) | ? | i | ? | -64 | i | ?
CC(=O)c1ccc2noc(-c3ccc(Cl)cc3)c2c1 | i | ? | i | i | 16µM | i
O=C(CSC1=NCCN1)NC1CCCCCC1 | i | ? | i | -97 | i | ?
CC(C)c1ccc(NC(=O)CN2C(=O)CSc3ccc(S(=O)(=O)N4CCCC4)cc32)cc1 | nt | nt | i | nt | nt | nt
O=C(NCC(c1ccco1)N1CCCCC1)c1ccc(COc2ccccc2)cc1 (stereo unspecified) | i | ? | i | -72 | i | i
COc1ccccc1NS(=O)(=O)c1cccc(NC(=O)Nc2cccc(Cl)c2)c1 | i | ? | i | -65 | ? | nt
Cc1cccc(/C=C/C(=O)c2cc(Br)ccc(=O)c2O)c1 | i | 10.3µM | i | ? | ? | i
CN(Cc1ccc(OC(F)F)cc1)C(=O)/C=C/c1ccc(S(=O)(=O)N2CCOCC2)cc1 | i | i | i | -66 | i | i
COc1ccc(Cl)cc1NC(=O)CCCn1c(C)c2cnn(-c3ccccc3)c(=O)c2c1C | nt | nt | i | nt | nt | nt
O=C(COC(=O)c1ccccc1C(=O)c1ccc(Cl)c([N+](=O)[O-])c1)NC1CCCCCC1 | ? | 2.6µM | i | -107 | 3.7µM | nt
Cc1onc(-c2ccccc2)c1C(=O)Nc1ncc([N+](=O)[O-])s1 | ? | ? | 13µM | -67 | i | ?
O=C(/C=C/c1ccc(F)cc1)N1CCCN(C(=O)/C=C/c2ccc(F)cc2)CC1 | i | i | i | i | i | i
C/C(=N\OCc1ccc(C#N)cc1)c1ccccc1 | i | i | i | ? | i | i
Cc1ccc(C(OCCN(C)C)c2cccc(C(F)(F)F)c2)cc1 (stereo unspecified) | i | i | i | -67 | i | i
CCOc1ccccc1N1CC(c2nc3ccccc3n2CCCCOc2ccccc2)CC1=O (stereo unspecified) | i | nt | i | nt | nt | i
CSc1ccc(CCNC(=O)CCc2c(C)nc3c(c(C)nn3-c3ccccc3)c2C)cc1 | i | nt | i | nt | nt | i
CNC(=S)N/N=C(\C)c1ccc(Cl)c(Cl)c1 | i | i | i | i | i | i
O=C1N[C@H](Cc2ccccc2)COC(=O)[C@H](Cc2ccc(F)cc2)CC/C=C/C[C@H]1CC(=O)N(CCO)Cc1ccccc1 | ? | i | i | i | i | ?
COc1cc(S(=O)(=O)O)c(C)cc1N=Nc1c(O)ccc2cc(S(=O)(=O)O)ccc12 | nt | nt | i | nt | nt | nt
O=C(Nc1ccccc1N1CCCC1)c1cc(S(=O)(=O)N2CCOCC2)ccc1Cl | i | i | i | i | i | i
SMILES | ATXN2 expr inh | MCF10A rereplic | PINK1 modulator | IL-1B inflam inh | SW480 rereplic | ATXN viability
COc1ccc(/C=C/c2cc(=O)c3cc(Cl)ccc3o2)cc1 | i | 20.6µM | i | i | ? | i
Cc1nn(-c2ccccc2)c(Cl)c1/C=C(\C#N)C(=O)NC(C)C | i | 23µM | i | -102 | ? | ?
O=C(Nc1cccc(O)c1)c1noc2c1CCc1ccccc1-2 | i | i | i | -83.3 | i | ?
COc1ccc(S(=O)(=O)Nc2cccc3c2O[C@H](CN(C)S(=O)(=O)c2ccccc2)[C@@H](C)CN([C@H](C)CO)C3=O)cc1 | i | i | i | i | 0.82µM | i
Cc1ncc2c(c1CNC(=O)c1ccc3c(c1)OCO3)CCN(C(=O)c1ccc3ccccc3c1)C2 | nt | nt | i | nt | nt | i
O[C@H]1C[C@H](c2ccc(Cl)cc2)N(Cc2cccs2)C[C@@H]1n1cc(-c2ccc(F)cc2)nn1 | 32µM | nt | i | i | nt | nt
Cc1c(Nc2cc(Cl)c3nonc3c2[N+](=O)[O-])c(=O)n(-c2ccccc2)n1C | ? | ? | i | -105 | i | 28µM
COc1cccc(N2CCN(C(=S)Nc3ccc(F)cc3)CC2)c1 | nt | i | i | i | i | i
O=C(NCCc1ccccc1Cl)c1ccc(Cn2c(=O)c3cccn3c3cccnc32)cc1 | nt | nt | i | nt | nt | nt
CC(C)(CN1CCCC1)NS(=O)(=O)c1ccc(Cl)cc1 | i | i | i | i | i | i
CCOC(=O)C1=C(C)n2c(s/c(=C/c3cccc([N+](=O)[O-])c3)c2=O)=NC1c1ccc(O)c(OC)c1 (stereo unspecified) | ? | 16µM | i | -78 | ? | ?
COc1ccc(NC(=O)Nc2cccs2)cc1Cl | nt | i | i | -52 | i | i
O=C(CCC(=O)OCC(=O)c1ccc([N+](=O)[O-])cc1)NC1CCCCC1 | i | i | i | i | ? | i
COc1cc(C(=O)N2CCN(c3ccccn3)CC2)cc(OC)c1OC | i | i | i | i | i | i
CCCCCCCCN1C(=O)[C@H](CC(=O)NCc2ccc(C)o2)C[C@@]2(C(=O)OC)CC(C)(C)CC=C12 | nt | nt | nt | -71 | nt | nt
COc1cccc(/C=N/Nc2nc3ccccc3[nH]2)c1O | nt | ? | i | -55 | ? | ?
N#C/C(=C\c1cccc(Oc2ccccc2)c1)C(=O)N1CCOCC1 | i | ? | i | -100 | ? | i
Cc1cc(N/N=C/c2ccccc2)nc(NCc2ccccc2)n1 | i | ? | ? | i | ? | i
Cc1cc(/C=N/NC(=O)c2ccncc2)c(C)n1-c1ccccc1 | nt | i | i | i | i | i
C[N+](C)(CCCCCC[N+](C)(C)C1c2ccccc2-c2ccccc21)C1c2ccccc2-c2ccccc21 | nt | nt | nt | nt | nt | i
COc1ccc(N=C2C(=O)N3CCCc4cccc2c43)cc1 | i | i | i | i | i | i
O=C1CCc2cc(Br)ccc2O1 | i | i | i | i | i | i
O=c1cc(-c2ccccc2)oc2ccc(Cl)cc12 | i | i | i | i | i | i
O=C(Cn1cc(C(=O)C(F)(F)F)c2ccccc21)N1CCCCCC1 | i | nt | i | nt | nt | ?
OCCN1CCN(C2CCC(c3ccc(F)cc3)c3ccc(F)cc32)CC1 (stereo unspecified) | 25µM | 21µM | i | -76 | ? | ?
SMILES | ATXN2 expr inh | MCF10A rereplic | PINK1 modulator | IL-1B inflam inh | SW480 rereplic | ATXN viability
CC1CC(C)CN(c2ccc([N+](=O)[O-])nc2)C1 (stereo unspecified) | i | ? | i | i | i | 11.9µM
O=C(Nc1cccc(F)c1)c1cc(S(=O)(=O)NCCC2=CCCCC2)ccc1F | i | ? | i | -61.1 | i | ?
CCCCCCCCN1C(=O)[C@H](CC(=O)N2CCN(C(=O)c3ccco3)CC2)C[C@@]2(C(=O)OC)CC(C)(C)CC=C12 | nt | nt | nt | -51 | nt | nt
O=C(CC1Nc2cccc3cccc(c23)NC1=O)Nc1ccccc1 (stereo unspecified) | i | i | i | -63 | i | i
O=S(=O)(N(Cc1ccccc1)[C@@H](CO)Cc1ccccc1)N(Cc1ccccc1)[C@@H](CO)Cc1ccccc1 | i | ? | i | i | i | ?
COc1cccc(CNC(=O)CN2C(=O)N(c3cc(C)ccc3C)S(=O)(=O)c3ccccc32)c1OC | i | nt | i | nt | nt | ?

Screening data from PubChem.
